The whole screen tested about 5,500 compounds, of which about 2,000 (36%) were called active. Another 18% or so got no clear call; they are omitted. Rule as the data show it: active = normalized growth mostly below about 0.91 (no sharp cut-off); inconclusive = no clear call, values can overlap the other calls; inactive = mostly above about 0.92. This is one part of the list.
Test: chemical genetic growth profiling, strain panel (AID 1159580);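 also: tested at 20 µM; growth read once vehicle control cultures reached saturation at 30 °C; 1 = growth at the plate median or of vehicle wells; lower values mean less growth of the strain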
Details: S. cerevisiae deletion strains, growth OD
[1] = locus YAL040C, strain CLN3, stronger effect = lower value
[2] = locus YCL061C, strain MRC1 (second series), stronger effect = lower value
[3] = locus YDR363W, strain ESC2, stronger effect = lower value
[4] = locus YER002W, strain NOP16, stronger effect = lower value
[5] = locus YJR075W, strain HOC1, stronger effect = lower value
[6] = locus YMR263W, strain SAP30, stronger effect = lower value
[7] = locus YNL175C, strain NOP13, stronger effect = lower value
[8] = locus YNL197C, strain WHI3, stronger effect = lower value
[9] = locus YNL224C, strain SQS1, stronger effect = lower value
[10] = locus YOR083W, strain WHI5 (second series), stronger effect = lower value
[11] = locus YPL055C, strain LGE1, stronger effect = lower value

Measured: normalized growth

Fc1ccc(C(OCCN2CCN(CCCc3ccccc3)CC2)c2ccc(F)cc2)cc1
inactive: [1] 1.02 | [4] 1.06 | [6] 0.997 | [7] 0.972 | [8] 1.08 | [9] 1.05 | [10] 0.903
active: [2] 0.881 | locus YDR150W, strain NUM1, stronger effect = lower value 0.78 | [3] 0.851 | locus YGR078C, strain PAC10, stronger effect = lower value 0.868 | locus YGR229C, strain SMI1, stronger effect = lower value 0.0957 | [5] 0.797 | locus YMR307W, strain GAS1, stronger effect = lower value 0.891 | locus YNL153C, strain GIM3, stronger effect = lower value 0.661 | locus YNL322C, strain KRE1, stronger effect = lower value 0.705 | [11] 0.583

c1ccc(CCCN2CCN(CCOC(c3ccccc3)c3ccccc3)CC2)cc1
active: [2] 0.932
inactive: locus YAL013W, strain DEP1, stronger effect = lower value 0.977 | [1] 0.967 | [3] 0.941 | [4] 0.998 | [5] 0.93 | [6] 0.992 | [7] 0.996 | [8] 0.991 | [9] 1.02 | [10] 0.881 | [11] 0.95

Source: PubChem BioAssay AID1159580 (chemical genetic matrix, 2015)
